# Compound activity deposited in PubChem by Center for Chemical Genomics, University of Michigan.
# Dicer inh: human Dicer pre-microRNA cleavage inhibition. cat-ELCCA pre-miR-21 Dicer processing, chemiluminescence; stronger effect = higher value. 47,000 tested, 6% active. z-score at 25 µM; in the data active = z-score above about 3, passing the limit was not always enough;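 note: plate controls were vehicle for no effect and no enzyme for full effect; higher signal means more uncleaved substrate so more Dicer inhibition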
# * hit, by the source's call. This excerpt belongs to a sample that is enriched for hits.
SMILES,Dicer inh
CCc1c(C)nc(N2CCN(Cc3ccc4c(c3)OCO4)CC2)[nH]c1=O,3.92*
Brc1cccc(-c2nc(-c3ccncc3)no2)c1,-1.78
CCN1C(=O)C2(/C(=C(/O)c3ccc(C)cc3)C(=O)C(=O)N2CCCN2CCOCC2)c2ccccc21 (stereo not drawn),2.24
COc1ccc(O)c(C2=NN3C(C2)c2cc(Cl)ccc2OC3c2ccncc2)c1 (stereo not drawn),2.76
Cc1ccc(Nc2nc3nonc3nc2N(C)C)cc1,1.67
C=C(C)c1cccc(C(C)(C)NC(=O)NCCc2ccc(S(N)(=O)=O)cc2)c1,3.89*
CN(C)c1ccc(/C=C(\C#N)c2ccc([N+](=O)[O-])cc2)cc1[N+](=O)[O-],-0.29
O=C(Nc1cc2ccccc2s1)NC1Cc2ccccc2C1,-0.16
Oc1ccccc1C1CCCCC1c1ccccc1 (stereo not drawn),4.67*
CCCCn1c(N)nc2ccccc21,2.01
CC1C(=O)N(C)c2ccc(S(=O)(=O)Nc3ccc(Cl)cc3Cl)cc21 (stereo not drawn),-0.7
Cc1cccc(NC(=S)Nc2ccc(C)c(NS(C)(=O)=O)c2)c1,-0.4
O=C(CN1/C(=C(/O)c2ccccc2)C(=O)c2ccccc2S1(=O)=O)c1ccc(Br)cc1,1.39
CCCCCCCCSc1ncn[nH]1,-1.6
CCOC(CC(=O)NNC(=O)Nc1ccc(Cl)cc1)OCC,0.49
COc1ccc(Nc2nc(N)nc(CN3CCc4ccccc4C3)n2)cc1,0.01
N#CC1=C(N)Oc2n[nH]c(-c3ccccc3)c2C1c1cccnc1 (stereo not drawn),-5.28
CC12C=CC(O1)C1C(=O)N(c3ccc(C(=O)O)cc3)C(=O)C12 (stereo not drawn),-0.17
COc1ccc(C/C(C)=N/NC(N)=O)cc1OC,10.5
Nc1ccc(-c2nc3ccccc3n2CCOc2ccccc2)cc1,4.33*
Fc1ccc(Cc2cn3cc(-c4ccc(F)cc4)nc3s2)cc1,3.94*
CCOC(=O)C(C(=O)OCC)C1CCS(=O)(=O)C1 (stereo not drawn),-0.85
Cc1cccnc1Nc1nc(-c2ccccn2)cs1,-3.27
CCOC(=O)c1ccc2[nH]c(C)c(C)c2c1,-1.07
O/N=C/c1ccnc(SCc2ccccc2)n1,-0.29
SMILES,Dicer inh
Cc1ccc(CNc2nc3ccccc3n2CCN2CCOCC2)cc1,1.59
O=c1ccnc(SCc2ccc(Cl)cc2Cl)[nH]1,-3.25
Nc1cccc2c(S(=O)(=O)NC3CCCCC3)cccc12,-1.29
O=c1oc(-c2ccccc2Br)nc2ccccc12,4.59*
O=C(CC1(O)C(=O)N(CCc2ccccc2)c2ccc(Cl)cc21)c1ccccc1O (stereo not drawn),0.65
N=C(N)SCc1c(F)cccc1Cl,0.92
O=C(O)C1CCCCC1C(=O)Nc1ccc(N2CCOCC2)c2nonc12 (stereo not drawn),-4.46
CCc1ccc(C(=O)CSc2nc3nc(C)cc(C)c3c(=O)[nH]2)cc1,0.63
N#Cc1c(NC(=O)c2ccccc2Cl)sc2c1CCC2,0.07
CN(C)c1cc(CC(=O)c2ccccc2)ncn1,-0.13
FC(F)(F)Oc1ccc(OCc2n[nH]c(=S)n2-c2ccccc2)cc1,0.68
CSc1c(C#N)c(-c2cccs2)nn1CNC(=O)Nc1cc(C(F)(F)F)cc(C(F)(F)F)c1,-0.78
COc1nccnc1NS(=O)(=O)c1ccc(NCc2cc(Cl)ccc2O)cc1,3.71*
COc1cc(C2c3c(oc4ccc(F)cc4c3=O)C(=O)N2Cc2ccc3c(c2)OCO3)ccc1O (stereo not drawn),2.06
C=CCN1C(=O)C2(/C(=C(/O)c3ccc(OC)cc3)C(=O)C(=O)N2CCCN(C)C)c2ccccc21 (stereo not drawn),3.62*
CCSc1nc2c(c(=O)n1CC)C1(CCCC1)Cc1ccccc1-2,1.28
O=C(Oc1c(-c2ccccc2)c(=O)n2c3c(cccc13)CCC2)c1ccc(Cl)cc1,-0.17
Cn1c(N)c(C(C[N+](=O)[O-])c2ccc(Cl)cc2Cl)c(=O)n(C)c1=O (stereo not drawn),3.43*
C=CCC(NCc1ccccc1)c1ccco1 (stereo not drawn),1.03
CCCN1C(=O)C(=O)c2cc(Br)ccc21,-0.64
CC(C)n1c(SCC(=O)c2ccc(Cl)cc2)nc2cc(C(F)(F)F)ccc21,-1.14
CCCCCCCNC(=O)Cn1cnc2c1c(=O)n(C)c(=O)n2C,4*
O=C1CC(/C=C/c2ccccc2)Cc2nc(N3CCN(Cc4ccc5c(c4)OCO5)CC3)ncc21 (stereo not drawn),4.6*
Fc1ccccc1CN1CCN(C2CCCC2)CC1,5.29*
COc1ccc(C2Nn3c(nnc3-c3ccccc3)SC2C(=O)NCC2CCCO2)cc1Cl (stereo not drawn),6.64*
SMILES,Dicer inh
Cc1cc(C)c(Nc2n[nH]c(=S)s2)c(C)c1,-0.74
Cc1nc(N2CCN(c3ccccn3)CC2)nc2c1C(=O)CC(c1ccccc1)C2 (stereo not drawn),-0.39
O=C(CCc1ccccc1)NNc1ccccc1F,0.4
COC(=O)c1ccc(C(=O)OC)c(NC(=O)Nc2ccc(F)cc2)c1,0.73
Cc1ccc(=O)n(S(=O)(=O)c2ccc(F)cc2F)n1,0.63
COC(=O)C1=C(C(=O)c2ccccc2)C(c2ccccc2OC)n2nnnc2N1 (stereo not drawn),0.01
Clc1ccc(-n2ncnc2-c2ccccc2)cc1,-0.28
Clc1cccc(CN2CCN(Cc3ccco3)CC2)c1,-0.29
CC(C)(C)c1ccc(OCC(=N)N)cc1,-2.54
CC(C)Nc1nccc(C(F)(F)F)n1,-0.96
Cc1nc(C(N)=NC(=O)c2ccc(Cl)cc2)cs1,-0.72
COc1cc(C(F)(F)F)c(-c2ncn[nH]2)cn1,0.52
Cc1ccc(N2C(=O)c3ccccc3C2C(=O)c2ccc(C)cc2O)cc1 (stereo not drawn),12*
CC(=O)N/N=C/c1ccc(-c2cc(C(F)(F)F)n(C)n2)s1,1.01
CN1CCc2c(sc3[nH]c(=S)n(-c4ccccc4)c(=O)c23)C1,-0.72
Cc1ccc(C2Nn3c(C)nnc3SC2C(=O)NCC2CCCO2)cc1 (stereo not drawn),-0.76
O=C(CSc1nc2ccccc2nc1N1CCCC1)NCc1ccco1,1.72
Cn1nc(-c2ccc(Cl)cc2)cc1NC(=O)CC(C)(C)CC(=O)O,-0.19
O=C(NCc1ccc(S(=O)(=O)Nc2ccc(Oc3c(Cl)cccc3Cl)nc2)s1)c1ccccc1,1.45
CCOC(=O)C1=C(C)N(c2ccc(Br)cc2)C(=O)C1,3.76*
COc1cccc(-c2nn(-c3ncccc3C(F)(F)F)c(=O)o2)c1,0.69
COc1ccc(OC2C(=O)N(Cc3ccc4c(c3)OCO4)C2c2cccs2)cc1 (stereo not drawn),0.58
OCCN1CCN(c2nnc(-c3ccccc3)cc2-c2ccccc2)CC1,-0.98
COc1ccc(O)c(C2=NN3C(C2)c2ccccc2OC3c2cccc(F)c2)c1 (stereo not drawn),5.23*
O=C(c1cc(Cl)cc(Cl)c1)N1CCCN(c2nc3ccc(Cl)cc3s2)CC1,-0.17
O=C(Nc1nc(-c2ccc(Br)cc2)cs1)c1ccc(Cl)cc1,0.24
N#Cc1ccc(Oc2nc3cc(Cl)ccc3s2)cc1,0.56
